Common to all, as to parameters: scale not given: direction of the effect not stated beside the values
The target in experiment [1] is Protein translocase subunit SecA (Escherichia coli (strain K12)) (UniProt P10408). Put plainly: Assay to Identify E. coli SecA ATPase Inhibitors. The format is functional. Conditions: 30 µM.
For experiment [2], the target named is T1, Ubiquitin-activating enzyme e1, putative (Leishmania donovani (strain BPK282A1)) (UniProt E9BSI1).
T1 sequence (whole entry): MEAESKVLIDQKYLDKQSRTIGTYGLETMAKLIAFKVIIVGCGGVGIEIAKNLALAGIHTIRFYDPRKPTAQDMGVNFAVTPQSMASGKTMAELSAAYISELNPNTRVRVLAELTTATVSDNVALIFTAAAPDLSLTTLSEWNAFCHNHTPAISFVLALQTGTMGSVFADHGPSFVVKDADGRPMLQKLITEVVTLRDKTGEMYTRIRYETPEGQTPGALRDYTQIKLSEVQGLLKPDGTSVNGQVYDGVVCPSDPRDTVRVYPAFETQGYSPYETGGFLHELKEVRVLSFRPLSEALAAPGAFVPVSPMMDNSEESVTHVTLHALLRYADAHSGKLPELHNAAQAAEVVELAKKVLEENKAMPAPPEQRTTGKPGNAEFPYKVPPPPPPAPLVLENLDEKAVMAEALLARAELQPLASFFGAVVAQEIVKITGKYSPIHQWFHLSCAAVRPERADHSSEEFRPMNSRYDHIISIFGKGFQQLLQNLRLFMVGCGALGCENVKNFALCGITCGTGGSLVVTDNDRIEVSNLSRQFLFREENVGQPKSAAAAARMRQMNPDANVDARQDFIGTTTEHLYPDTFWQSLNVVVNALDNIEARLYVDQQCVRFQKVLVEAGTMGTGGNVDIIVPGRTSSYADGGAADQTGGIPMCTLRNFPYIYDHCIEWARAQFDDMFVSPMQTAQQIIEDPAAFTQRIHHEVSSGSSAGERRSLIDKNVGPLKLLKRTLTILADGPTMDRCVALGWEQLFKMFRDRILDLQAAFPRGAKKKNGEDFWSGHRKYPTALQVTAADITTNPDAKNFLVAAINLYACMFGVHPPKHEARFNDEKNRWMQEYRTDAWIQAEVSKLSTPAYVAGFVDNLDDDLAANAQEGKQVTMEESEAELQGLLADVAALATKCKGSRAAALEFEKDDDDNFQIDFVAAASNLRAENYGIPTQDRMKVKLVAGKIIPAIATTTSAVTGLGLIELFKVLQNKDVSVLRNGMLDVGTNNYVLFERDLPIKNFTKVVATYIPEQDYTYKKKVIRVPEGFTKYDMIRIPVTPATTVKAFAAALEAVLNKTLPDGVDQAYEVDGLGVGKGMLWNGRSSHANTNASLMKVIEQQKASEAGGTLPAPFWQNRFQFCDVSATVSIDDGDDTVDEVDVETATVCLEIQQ
Put plainly: Leishmania donovani Ubiquitin Activating Enzyme (LdE1). The format is functional. The note with it: 30 µM.

In experiment [3] the target is AMP-activated protein kinase, AMPK (Homo sapiens) (UniProt P54646+O43741+P54619+Q9UGJ0+Q9Y478+Q13131+Q9UGI9). Put plainly: AMP-dependent Kinase enzyme assay. An in vitro enzyme assay that detects ADP turnover that is directly proportional to AMPK activity. This uses naive AMPK that is activated during the assay with MK-8722. Conditions: 30 µM. The format is functional.

Experiment [4] has as its target Sialic acid-binding Ig-like lectin 9 (Homo sapiens) (UniProt Q9Y336). Put plainly: Hs-Siglec9 ALPHAscreen SOP 20170721. The note with it: 10 µM.
The subject of a further experiment is Trypanosoma cruzi. Put plainly: Trypanosoma cruzi phosphomannomutase and mannose-1-phosphate guanylyltransferase assay. It is filed as functional. The note with it: 10 µM.
For experiment [5], the target named is T2, Arginase-2, mitochondrial (Homo sapiens) (UniProt P78540).
T2 sequence (whole entry): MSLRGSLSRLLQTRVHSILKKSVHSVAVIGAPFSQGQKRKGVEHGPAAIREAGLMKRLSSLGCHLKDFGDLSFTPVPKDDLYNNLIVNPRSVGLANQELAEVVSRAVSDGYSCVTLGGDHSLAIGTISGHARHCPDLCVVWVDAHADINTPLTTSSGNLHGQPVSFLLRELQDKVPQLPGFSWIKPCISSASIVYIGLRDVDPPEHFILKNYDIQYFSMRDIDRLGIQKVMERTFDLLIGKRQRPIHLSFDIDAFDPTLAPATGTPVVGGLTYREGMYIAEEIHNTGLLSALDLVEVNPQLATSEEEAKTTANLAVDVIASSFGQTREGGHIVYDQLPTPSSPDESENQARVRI
Put plainly: in vitro enzyme assay to detect the production of urea directly proportional to the activity of Arginase II. Note: in the data most compounds retested in dose-response had high values. The format is functional. Conditions: 33.3 µM.

The target of experiment [6] is T3, Proteasome subunit beta (Trypanosoma cruzi) (UniProt O96673).
T3 sequence (whole entry): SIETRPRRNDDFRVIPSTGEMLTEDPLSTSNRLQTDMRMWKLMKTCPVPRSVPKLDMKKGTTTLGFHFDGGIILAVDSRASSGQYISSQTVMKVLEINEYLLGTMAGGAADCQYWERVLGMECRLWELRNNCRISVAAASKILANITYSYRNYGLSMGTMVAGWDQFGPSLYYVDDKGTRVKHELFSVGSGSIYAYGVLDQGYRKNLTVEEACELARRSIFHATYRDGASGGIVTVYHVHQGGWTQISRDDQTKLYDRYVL
Put plainly: Trypanosoma cruzi proteasome chymotrypsin-like activity (TcProtChymo) assay. Note: in the data most compounds retested in dose-response had high values. It is filed as functional. Conditions: 9.37 µM.

The species named for the next experiment is Homo sapiens. Put plainly: To identify inhibition of the IFN signalling (Jak-Stat) pathway via expression of an eGFP reporter gene under the control of an IFN-stimulated response element (ISRE) containing MxA promoter. The format is functional. Conditions: 30 µM.
In experiment [7] the target is T4, Tyrosyl-tRNA synthetase, putative (Trypanosoma cruzi (strain CL Brener)) (UniProt Q4DSP6).
T4 sequence (whole entry): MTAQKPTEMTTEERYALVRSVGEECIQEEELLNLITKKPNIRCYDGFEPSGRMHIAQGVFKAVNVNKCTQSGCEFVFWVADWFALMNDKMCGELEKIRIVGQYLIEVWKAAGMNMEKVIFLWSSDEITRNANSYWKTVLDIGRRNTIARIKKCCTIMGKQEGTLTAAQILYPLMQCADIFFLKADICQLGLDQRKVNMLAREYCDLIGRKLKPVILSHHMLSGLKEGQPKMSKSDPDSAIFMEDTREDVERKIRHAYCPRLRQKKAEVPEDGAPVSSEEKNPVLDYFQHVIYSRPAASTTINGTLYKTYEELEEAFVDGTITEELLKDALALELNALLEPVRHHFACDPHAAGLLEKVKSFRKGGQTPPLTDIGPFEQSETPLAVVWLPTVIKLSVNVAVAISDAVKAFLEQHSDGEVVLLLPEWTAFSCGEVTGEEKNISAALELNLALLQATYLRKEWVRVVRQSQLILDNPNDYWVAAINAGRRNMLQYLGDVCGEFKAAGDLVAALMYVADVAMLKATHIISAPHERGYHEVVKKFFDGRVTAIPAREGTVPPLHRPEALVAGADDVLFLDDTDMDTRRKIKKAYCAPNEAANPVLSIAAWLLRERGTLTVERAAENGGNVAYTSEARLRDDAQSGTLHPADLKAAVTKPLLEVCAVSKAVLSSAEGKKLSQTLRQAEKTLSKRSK
Put plainly: Trypanosoma cruzi tyrosyl tRNA synthetase (TcYRS) _High Tyrosine SOP. Note: in the data most compounds retested in dose-response had high values. The format is functional. Conditions: 30 µM.

Experiment [8] has as its target T4, Tyrosyl-tRNA synthetase, putative (Trypanosoma cruzi (strain CL Brener)). Put plainly: Trypanosoma cruzi tyrosyl tRNA synthetase (TcYRS) SOP. The format is functional. The note with it: 30 µM.
Experiment [9] deals with Chromo domain-containing protein 1 (Saccharomyces cerevisiae (strain ATCC 204508 / S288c) (Baker's yeast)) (UniProt P32657). Put plainly: ScCHD-1 Enzyme Inhibition Assay. Note: in the data most compounds retested in dose-response had high values. It is filed as functional. The note with it: 30 µM.
Chromo domain-containing protein 1 (Saccharomyces cerevisiae (strain ATCC 204508 / S288c) (Baker's yeast)), sequence (P32657 whole entry, the tested form may be a part): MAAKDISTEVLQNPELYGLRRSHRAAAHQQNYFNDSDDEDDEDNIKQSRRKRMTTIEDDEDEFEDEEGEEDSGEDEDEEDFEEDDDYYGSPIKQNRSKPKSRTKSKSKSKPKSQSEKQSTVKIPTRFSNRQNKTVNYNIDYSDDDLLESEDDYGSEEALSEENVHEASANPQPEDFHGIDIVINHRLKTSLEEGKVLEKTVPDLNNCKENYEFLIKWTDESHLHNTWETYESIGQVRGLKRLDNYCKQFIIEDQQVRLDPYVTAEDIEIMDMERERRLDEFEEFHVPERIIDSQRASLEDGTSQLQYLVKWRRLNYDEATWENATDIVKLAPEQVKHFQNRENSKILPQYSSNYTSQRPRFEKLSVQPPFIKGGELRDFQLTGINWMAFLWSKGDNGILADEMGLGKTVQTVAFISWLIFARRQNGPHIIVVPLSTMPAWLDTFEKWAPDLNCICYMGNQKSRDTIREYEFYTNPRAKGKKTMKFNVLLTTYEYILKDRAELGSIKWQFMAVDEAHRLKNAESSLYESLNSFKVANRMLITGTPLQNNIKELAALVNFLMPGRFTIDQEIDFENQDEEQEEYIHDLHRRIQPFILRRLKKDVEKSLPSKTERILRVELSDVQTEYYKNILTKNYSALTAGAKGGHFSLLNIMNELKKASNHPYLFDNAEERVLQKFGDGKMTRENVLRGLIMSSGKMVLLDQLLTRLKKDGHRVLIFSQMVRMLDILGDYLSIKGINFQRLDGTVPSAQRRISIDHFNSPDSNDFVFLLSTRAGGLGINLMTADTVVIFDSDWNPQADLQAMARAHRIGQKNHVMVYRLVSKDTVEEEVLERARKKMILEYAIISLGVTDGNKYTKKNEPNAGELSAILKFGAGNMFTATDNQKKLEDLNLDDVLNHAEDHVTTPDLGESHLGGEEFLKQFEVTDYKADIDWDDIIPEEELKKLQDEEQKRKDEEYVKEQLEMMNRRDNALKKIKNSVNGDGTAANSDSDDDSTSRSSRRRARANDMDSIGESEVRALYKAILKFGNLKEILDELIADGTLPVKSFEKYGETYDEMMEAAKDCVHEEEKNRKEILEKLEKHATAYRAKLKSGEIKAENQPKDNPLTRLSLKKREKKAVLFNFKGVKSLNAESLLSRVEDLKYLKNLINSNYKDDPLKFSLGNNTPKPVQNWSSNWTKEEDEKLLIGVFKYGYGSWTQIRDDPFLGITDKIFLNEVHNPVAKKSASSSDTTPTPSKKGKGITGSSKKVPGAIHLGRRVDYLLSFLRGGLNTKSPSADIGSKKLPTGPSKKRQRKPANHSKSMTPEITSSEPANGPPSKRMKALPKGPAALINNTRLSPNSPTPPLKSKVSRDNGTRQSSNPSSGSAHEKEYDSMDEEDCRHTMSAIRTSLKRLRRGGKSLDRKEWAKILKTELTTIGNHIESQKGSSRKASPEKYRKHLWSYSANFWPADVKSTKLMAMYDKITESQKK

For some of these results: Measured potencies and affinities stand elsewhere.

Sialic acid-binding Ig-like lectin 9 (Homo sapiens), sequence (Q9Y336 whole entry): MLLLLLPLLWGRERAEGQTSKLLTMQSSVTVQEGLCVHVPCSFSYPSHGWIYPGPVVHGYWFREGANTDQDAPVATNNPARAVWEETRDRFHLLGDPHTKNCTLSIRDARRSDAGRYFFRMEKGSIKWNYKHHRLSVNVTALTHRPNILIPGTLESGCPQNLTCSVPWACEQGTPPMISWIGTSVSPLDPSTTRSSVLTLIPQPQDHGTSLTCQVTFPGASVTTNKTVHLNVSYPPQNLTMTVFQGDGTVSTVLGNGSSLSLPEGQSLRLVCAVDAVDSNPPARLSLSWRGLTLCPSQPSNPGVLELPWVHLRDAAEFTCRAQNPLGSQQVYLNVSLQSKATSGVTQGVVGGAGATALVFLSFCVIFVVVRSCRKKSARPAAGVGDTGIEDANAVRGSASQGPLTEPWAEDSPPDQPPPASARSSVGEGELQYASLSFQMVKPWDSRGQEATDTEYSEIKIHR
Protein translocase subunit SecA (Escherichia coli (strain K12)), sequence (P10408 whole entry): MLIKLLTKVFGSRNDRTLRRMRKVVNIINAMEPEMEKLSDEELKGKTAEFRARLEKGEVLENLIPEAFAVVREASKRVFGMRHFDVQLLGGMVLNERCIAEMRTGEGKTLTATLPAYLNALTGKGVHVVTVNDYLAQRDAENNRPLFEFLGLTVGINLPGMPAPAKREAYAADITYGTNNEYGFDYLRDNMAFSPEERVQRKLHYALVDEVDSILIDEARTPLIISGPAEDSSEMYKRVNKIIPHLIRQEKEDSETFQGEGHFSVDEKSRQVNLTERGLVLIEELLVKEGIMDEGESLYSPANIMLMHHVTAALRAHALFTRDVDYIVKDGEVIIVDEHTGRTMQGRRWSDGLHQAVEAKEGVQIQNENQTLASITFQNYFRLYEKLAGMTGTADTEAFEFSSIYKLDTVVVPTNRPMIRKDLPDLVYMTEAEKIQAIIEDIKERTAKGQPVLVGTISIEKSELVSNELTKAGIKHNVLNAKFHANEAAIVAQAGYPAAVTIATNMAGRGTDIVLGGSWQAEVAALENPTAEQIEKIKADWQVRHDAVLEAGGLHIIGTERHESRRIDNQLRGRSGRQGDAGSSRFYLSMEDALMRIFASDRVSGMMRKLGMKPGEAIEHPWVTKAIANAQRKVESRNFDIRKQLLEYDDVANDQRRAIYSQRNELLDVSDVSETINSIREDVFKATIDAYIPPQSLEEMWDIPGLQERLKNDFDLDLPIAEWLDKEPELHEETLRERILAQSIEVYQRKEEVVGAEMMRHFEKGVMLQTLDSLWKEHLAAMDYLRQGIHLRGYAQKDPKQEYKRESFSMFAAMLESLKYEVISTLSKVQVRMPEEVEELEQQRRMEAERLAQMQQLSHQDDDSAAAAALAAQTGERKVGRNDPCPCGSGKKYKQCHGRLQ

Regarding `O=C(C1CCOCC1)N1C[C@@H]2C[C@@H](c3nc(C4CC4)cs3)O[C@@H]2C1`, the Percent Effect in [1] is 0.171%; in experiment [2], 16.4%; in experiment [3], -11.2%; in experiment [4], 8.5%; with Trypanosoma cruzi, 3.57%; in experiment [5] it was -11.6%. Further, the Percent Effect in experiment [6] was determined as 13.8%; in the experiment filed under Homo sapiens it was 1.09%; in experiment [7], 11.5%; in [8], 21%; in experiment [9], 0.447%.

Take `CN1CCC(NC(=O)NCCNc2ccccn2)CC1`: the Percent Effect in [1] was -2.67%; in [2] it was 16.2%; in [3], -6.97%; in experiment [4] it was 16.2%; in the experiment on Trypanosoma cruzi, 4.92%; in experiment [5] it was 3.14%. In addition, the Percent Effect in experiment [6] is 16.5%; in the experiment listed under Homo sapiens, 5.52%; in [7] it was 3.96%; in [8] it was 15.8%; in experiment [9], -6.11%.

With `O=C(CCc1ccccc1)N1CCn2cc(Cn3cncn3)nc2C1`, the Percent Effect in experiment [1] was -2.68%; in experiment [2] it was 0%; in experiment [3] it was 5.15%; in [4], 7.21%; with Trypanosoma cruzi, -3.45%; in experiment [5] it was -3.23%. The Percent Effect was 14.6% in experiment [6]; 22.4% in the experiment filed under Homo sapiens; 1.06% in [7]; -1.28% in [8]; 1.43% in experiment [9].

`CC(O)CN1CCC(CNCc2cccc(C(N)=O)c2)CC1` (stereo not drawn): the Percent Effect is -1.81% in experiment [1]; 18.9% in [2]; -22.5% in [3]; 11% in experiment [4]; 3.11% with Trypanosoma cruzi; -6.01% in experiment [5]. The Percent Effect in experiment [6] is 6.67%; in the experiment filed under Homo sapiens, 10.6%; in experiment [7], 8.37%; in experiment [8], 16.1%; in [9], -10%.

Consider `CCN(C)S(=O)(=O)N(CC)Cc1ccc2c(c1)OCO2`, for which the Percent Effect in experiment [1] was -5.09%; in experiment [2], 15.6%; in [3], 0.454%; in experiment [4] it was 4.35%; in the experiment with Trypanosoma cruzi, -4.49%; in experiment [5], 1.42%. For the same compound, the Percent Effect was 8.11% in experiment [6]; 11.3% in the experiment filed under Homo sapiens; 4.85% in [7]; 19.5% in [8]; -8.91% in experiment [9].

With `CC(=O)NC1CCCN(C(=O)Nc2cnc3c(cnn3C(C)C)c2)C1` (stereo not drawn), the Percent Effect in [1] is -3.14%; in experiment [2], 16.2%; in [3], 0.9%; in [4], 4.02%; in the experiment on Trypanosoma cruzi, -4.55%; in experiment [5], -1.29%. The Percent Effect in [6] is 12.2%; in the experiment filed under Homo sapiens, 5.99%; in experiment [7] it was 7.92%; in experiment [8], 23.2%; in experiment [9], -5.36%.

`COc1ccc(C2Nc3cc(Cl)ccc3C3=NCCN32)cc1OC` (stereo not drawn): the Percent Effect in [1] is -5.72%; in experiment [2] it was 2.67%; in [3] it was 2.8%; in experiment [4] it was 3.39%; with Trypanosoma cruzi, 3.54%; in experiment [5], -5.83%. The Percent Effect in [6] is 13.1%; in the experiment filed under Homo sapiens, 8.26%; in [7], 4.25%; in experiment [8], 8.97%; in experiment [9], -11.7%.

With `CN(Cc1cnn(C)c1)C(=O)Cn1c(CS(C)(=O)=O)nc2ccccc21`, the Percent Effect was -1.5% in experiment [1]; 10.5% in experiment [2]; 3.77% in experiment [3]; -0.257% in [4]; -3.6% in the experiment on Trypanosoma cruzi; -8.28% in experiment [5]. The Percent Effect in [6] was 11.2%; in the experiment filed under Homo sapiens it was 9.18%; in [7], 5.32%; in experiment [8], 10.4%; in [9], -3.69%.

These data come from ChEMBL document CHEMBL3988442, “University of Dundee, Small-Polar-MMV Screening Library” (2021).
